# Rows were chosen to be rich in hits. Some 21% of all compounds tested hit in one or more screens of this group.
# Pf growth 96h: inhibits malaria parasite growth, 96 h | AID 504834 | Potency, µM (highest dose often 28.7 µM), for inactives: at the highest dose activity change, negative = inhibition, usual class: inhibitors | P. falciparum luciferase reporter growth, 96 h | 6.9% of 320,000 active; active = well fitted inhibition curve with a large enough effect; inconclusive = small, poorly fitted or top-dose-only effect, or another doubt; inactive = no such curve, though single readings can be large or run the other way; also: potency is read from the fitted curve at half-maximal effect; % is scaled to controls: 0 for no effect and ±100 for the full control effect
#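 P. falciparum expressing integrated firefly luciferase, in erythrocytes at 2% hematocrit, 0.05% parasitemia, incubated with compounds 96 h at 37 C, 5% CO2. Growth inhibition read as loss of luminescence; two-generation exposure targets delayed-death apicoplast inhibitors.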
# NS1 function inh: blocks influenza NS1 protein function; Potency, µM (series often up to 46.1 µM), without a hit: at the top dose activity, positive = more growth; AID 2326; 0.4% of 270,000 active; also: potency is read from the fitted curve at half-maximal effect; actives are rising curves; nearly all actives have a fitted effect of over 50% in size
#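 In this qHTS, NS1 from influenza A is expressed in budding yeast, where it slows growth. Cells are switched from glucose to 2% galactose medium (pH 6.0, -URA), treated with compound, and growth recovery is read at OD600.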
# Shiga inhibitor: blocks Shiga toxin action in Vero cells; Vero cells, Shiga toxin protein synthesis inhibition reporter; inhibition, % at 38.7 µM; 9.2% of 290,000 active; AID 2315; in the data active = inhibition mostly above about 28%, no sharp cut-off; inactive = mostly below about 43%; also: 0% is about no effect
# SARS PLpro yeast: blocks SARS-CoV papain-like protease in a yeast assay; S. cerevisiae expressing SARS-CoV PLpro, growth rescue; Potency, µM (titrated, usually from 32.9 µM), inactives show at the highest dose activity, positive = growth rescue, hits mostly activators; 0.19% of 330,000 active; AID 485353; also: potency is read from the fitted curve at half-maximal effect; 0% is about no effect; nearly all actives have a fitted effect of over 55% in size
# CHX counter: affects cycloheximide protein synthesis inhibition readout, counter-screen; cell reporter, cycloheximide protein synthesis inhibition counterscreen; max response, %; 12% of 300,000 active; AID 2314; in the data active = max response mostly above about 13%, no sharp cut-off; inactive = mostly below about 14%; also: read at 38.3 µM for the half of the compounds with a filed dose; 0% is about no effect
# Pf growth 48h: inhibits P. falciparum growth in the first generation, 48 h; P. falciparum luciferase growth in erythrocytes, 48 h; Potency, µM (highest dose often 28.7 µM), for inactives: top-dose activity change, negative = inhibition, most hits filed as inhibitors; 5.9% of 310,000 active; active = well fitted inhibition curve with a large enough effect; inconclusive = small, poorly fitted or top-dose-only effect, or another doubt; inactive = no such curve, though single readings can be large or run the other way; also: potency is read from the fitted curve at half-maximal effect; % is scaled to controls: 0 for no effect and ±100 for the full control effect
#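 Luminescence readout; reporter = integrated firefly luciferase in P. falciparum. RBC culture at 2% hematocrit, 0.1% parasitemia final, 37 C/5% CO2; decreased signal taken as growth inhibition.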
# Starred values were filed as active, the others as inactive; u = inconclusive; x = no result given; [ ] = dose if it differs, or a comment. Unless noted, calls follow the shape of the full dose curve.
SMILES,Pf growth 96h,NS1 function inh,Shiga inhibitor,SARS PLpro yeast,CHX counter,Pf growth 48h
COCc1nc(-c2ccc(-c3ccc(C)cc3)nc2OC)no1,u,-18%,116*,0%,33*,58%
CCCCN(C)C(=O)Cn1nc(-c2ccc(Cl)cc2)ccc1=O,-16%,4%,-10,-3%,-1,-13%
O=C(Cc1ccccc1)Nc1nccs1,9%,0%,5,-1%,-1,38%
COc1ccc(N=c2oc3ccc(OC)cc3cc2-c2nc3ccccc3[nH]2)cc1,17%,0%,162*,x,28*,17%
CCCOc1cccc(C2/C(=C(/O)c3ccncc3)C(=O)C(=O)N2CCCN(C)C)c1 (stereo not drawn),23%,3%,8,2%,-4,15%
CC(C)(C)NC(=O)NCc1cccnc1,0%,6%,21,0%,4,-1%
CCOC(=O)N1CCN(CCC(=O)Nc2cc(C)ccc2C)CC1,0%,5%,-20,3%,-6,-2%
Cc1ccc(C2SCCN2C(=O)c2ccc([N+](=O)[O-])cc2)cc1 (stereo not drawn),5%,-7%,14,-9%,-5,u
COc1cccc(-c2csc(NC3OC(=O)c4c3ccc(OC)c4OC)n2)c1 (stereo not drawn),144%,-9%,42,-3%,46*,86%
O=C(COC(=O)c1ccccc1O)NCCc1c[nH]c2ccccc12,x,x,x,6%,x,x
COc1ccccc1-c1ccc(SCc2ccc(C)cc2)nn1,91%,x,76*,-1%,32*,100%
COc1ccc(C(=O)NCC(=O)N/N=C/C=C/c2ccccc2)cc1OC,u,x,39,2%,14,31%
Cc1ccc(S(=O)(=O)Cc2ccc(C(=O)N3CCc4ccccc4C3)o2)cc1,13µM*,-4%,-12,-5%,-8,x
O=C(NNC1=C(C(=O)C(F)(F)F)CCC1)c1ccccc1Cl,-20%,-115%,22,-6%,9,x
CN(C)c1ncnc2sc(-c3ccccc3)cc12,39%,-43%,40,-5%,16*,134%
COc1ccccc1N1C(N)=NC(N)=NC12CCCCC2,13µM*,2%,-3,1%,-2,u
CNC(=O)c1ccsc1NC(=O)CN1C(=O)CCC1=O,69%,-1%,19,-3%,-5,23%
Cc1cccc(C(=O)Nc2sc(C)c(-c3ccccc3)c2C#N)c1,114%,-5%,59*,-7%,41*,132%
COc1ccc(CC(=O)c2ccc(OC)c(OC)c2C)cc1OC,10µM*,0%,56*,-10%,23*,u
COc1ccc(-c2c3c(=O)n(C)c(=O)n(C)c3cn2-c2ccccc2O)cc1,u,-6%,13,-1%,10,u
CCCn1cnc2cc(NCc3ccccc3O)ccc21,u,2%,113*,0%,39*,33%
CN(CC(=O)Nc1cccc(F)c1)C(=O)C1(c2ccccc2)CC1,18%,x,x,10%,x,u
CC(=O)Nc1cc([As](=O)(O)O)ccc1O,11µM*,-2%,6,0%,3,u
CC(C)NC(=O)CN1CCN(c2ncccn2)CC1,-14%,-3%,-13,13%,-3,6%
CCOC(=O)C1(CCOc2ccccc2)CCN(Cc2ccc(NC(C)=O)cc2)CC1,15%,3%,-23,1%,1,13µM*
COc1ccc2nc(SCC(=O)NC(C)(C)C)[nH]c2c1,-29%,-1%,56,2%,8,30%
Cc1ccc(-c2ccc(/C=N\NC(=O)c3cc4c(ccc5ccccc54)o3)o2)cc1[N+](=O)[O-],2.9µM*,15%,10,-3%,-2,u
COCCC(=O)N1CCC(Oc2ccc(C(=O)NC(C)CCn3cccn3)cc2)CC1 (stereo not drawn),61%,-9%,-9,-2%,-2,-4%

# From PubChem BioAssay
